DT40 TDP1 no CPT: qHTS for Inhibitors of human tyrosyl-DNA phosphodiesterase 1 (TDP1): qHTS in cells in absence of CPT; hit rate 15% among 420,000; Potency, µM (highest dose often 46.2 µM), most hits filed as inhibitors; DT40 Tdp1-/- hTDP1 cells, no CPT, ATP luminescence, 48 h; further: nearly all actives have a fitted effect of over 55% in size
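No-CPT arm: Tdp1-/-;hTDP1 DT40 cells (400/well) plus compounds, incubated ≥48 hr at 37 °C. Readout CellTiter-Glo luminescence.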
HT1080 IDH1KD tx: kills HT-1080 cells with IDH1 knockdown; hit rate 2% among 360,000; Potency, µM (doses to about 46.1 µM), usual class: cytotoxic; HT-1080 IDH1 knockdown viability, ATP luminescence, 48 h
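% activity derives from luminescence (CellTiter-Glo), normalised to DMSO and no-cell wells. HT-1080-IDH1KD cells, 750/well, had 48 h compound exposure at 37 °C.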
IL-1B inflam inh: inhibitors of inflammasome signaling (IL-1 beta secretion) | THP-1 LPS/ATP IL-1B secretion, AlphaLISA, 16 h; active compounds read low | activity change, % at 57.5 µM | hit rate 4.7% among 360,000; in the data active means activity change below about -50%; inconclusive means mostly about -30% to -49%
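THP-1 cells pretreated 1 hr with compounds (up to 57.5 uM final), then stimulated with LPS (250 ng/mL final) plus ATP (1.25 mM final); secreted IL-1B measured by AlphaLISA after 16 hr, decreased signal indicating inhibition.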
ELG1 DNA repair: ELG1-dependent DNA repair inhibition | HEK293T ELG1-luciferase reporter, luminescence, 16 h; DNA damage induced by 5-fluorouridine | Potency, µM (top dose mostly 46.1 µM), usual class: inhibitors | hit rate 2.3% among 330,000 | AID 504467; further: nearly all actives have a fitted effect of over 55% in size
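5-Fluorouridine DNA damage + compound/DMSO, 2,000 cells/well, 16 h, 37 °C/5% CO2. ONE-Glo, 30 min RT, luminescence. Readout = decrease in reporter signal.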
DT40 TDP1 CPT: growth inhibition of DT40 Tdp1-/-;hTDP1 cells with camptothecin (screen for TDP1 inhibitors) | chicken DT40 Tdp1-/-;hTDP1 cells + 20 nM CPT, ATP luminescence, 48 h | Potency, µM (top dose mostly 46.2 µM), usual class: inhibitors | hit rate 12% among 420,000 | AID 686979; further: nearly all actives have a fitted effect of over 55% in size
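Chicken DT40 Tdp1-/- cells stably complemented with human TDP1 were seeded at 400 cells/well in medium containing 20 nM camptothecin, exposed to pin-transferred compounds, and grown at 37 °C for at least 48 hr. Viability was read as ATP luminescence.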
HT1080-NT tox: kills 2HG-producing HT-1080-NT fibrosarcoma cells; HT-1080-NT fibrosarcoma viability, CellTiter-Glo ATP luminescence, 48 h; Potency, µM (top dose mostly 46.1 µM), usual class: cytotoxic; hit rate 1.6% among 360,000; AID 686970;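 further: NT is the 2HG producing partner of a matched IDH1 knockdown line; nearly all actives have a fitted effect of over 55% in size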
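750 cells/well, RPMI + 5% FBS; 2 h settle, compound pin-transfer, 48 h at 37 degrees C. CellTiter-Glo 10 min RT, luminescence. Normalized to DMSO and media-only wells.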
Each line names hits and unclear results; the compound was inactive in the other large screens. An excerpt weighted towards active compounds, which were near 19% of everything screened. Unless noted, the call rests on the fitted dose curve; in most records, active means well fitted curve in the direction sought with a large enough effect; inconclusive means small, poorly fitted or top-dose-only effect, or another doubt; inactive means no such curve, though single readings can be large; an effect the other way counts as inactive or inconclusive.

C[C@]12CCC(=O)C=C1CC[C@@H]1[C@@H]2C(=O)C[C@]2(C)C(=O)CC[C@@H]12	none
NP(=O)(Nc1ccccc1)Nc1ccccc1	none (no result: ELG1 DNA repair)
O=[N+]([O-])c1ccc(N2CCCC2)cc1N/N=C1\CN2CCC1CC2	DT40 TDP1 no CPT 21µM, ELG1 DNA repair inconclusive, DT40 TDP1 CPT inconclusive
CCC(C)C(=O)N[C@@H](c1ccccc1)[C@@H](O)C(=O)O[C@H]1C[C@@]2(O)[C@@H](OC(=O)c3ccccc3)C3[C@](C)(C(=O)[C@H](OC(C)=O)C(=C1C)C2(C)C)[C@@H](O)C[C@H]1OC[C@@]31OC(C)=O (some centres undefined)	DT40 TDP1 no CPT 0.18µM, HT1080 IDH1KD tx inconclusive, DT40 TDP1 CPT 0.029µM, HT1080-NT tox 0.18µM
O=C(O)CCC1NCC2CC1CN1CCCCC21 (centres undefined)	none (no result: HT1080 IDH1KD tx, IL-1B inflam inh, ELG1 DNA repair, HT1080-NT tox)
Cc1ccc2oc(-c3ccc(Cl)cc3)c(O)c(=O)c2c1	DT40 TDP1 no CPT 16µM, DT40 TDP1 CPT 21µM (no result: HT1080 IDH1KD tx, IL-1B inflam inh, ELG1 DNA repair, HT1080-NT tox)
C[C@]12CC[C@H]3[C@@H](CCC4=CC(=O)CC[C@@]43C)[C@@H]1CC[C@@H]2O	HT1080-NT tox inconclusive
CC1OC(OC2C(O)CC(OC3C(O)CC(OC4CCC5(C)C(CCC6C5CCC5(C)C(C7=CC(=O)OC7)C(O)CC65O)C4)OC3C)OC2C)CC(O)C1O (centres undefined)	DT40 TDP1 no CPT 0.82µM, HT1080 IDH1KD tx 0.581µM, IL-1B inflam inh -99.4, DT40 TDP1 CPT 1.46µM, HT1080-NT tox 1.03µM (no result: ELG1 DNA repair)
CC(=O)N1N=C(c2cccnc2)CC1c1ccccc1O (centres undefined)	none
CCC1([N+](=O)[O-])COP(N)(=O)OC1 (centres undefined)	DT40 TDP1 CPT inconclusive (no result: ELG1 DNA repair)
CCOc1ccc(N2C(=O)/C(=C/c3ccco3)C(=O)NC2=S)cc1	none
c1ccc(SSc2ccccc2)cc1	DT40 TDP1 no CPT 12µM, IL-1B inflam inh -101, DT40 TDP1 CPT 12µM
NC(=NCCc1ccc(I)cc1)SCCCc1cnc[nH]1	DT40 TDP1 no CPT 13µM, DT40 TDP1 CPT 15µM (no result: HT1080 IDH1KD tx, IL-1B inflam inh, ELG1 DNA repair, HT1080-NT tox)
O=C(Cn1cc(C(=O)c2ccccc2F)c2ccccc21)NC1CC1	none
CC(=O)c1cn(CCCOc2ccccc2)c2ccccc12	DT40 TDP1 no CPT 16µM, DT40 TDP1 CPT inconclusive
COc1ccc(C(C)=O)cc1CN1CC=C(c2ccccc2)CC1	DT40 TDP1 no CPT inconclusive, DT40 TDP1 CPT inconclusive
O=C1NCCOC(=O)[C@@H](Cc2ccc(F)cc2)CC/C=C/C[C@@H]1CC(=O)N(CCO)Cc1ccccc1	DT40 TDP1 no CPT 23µM, DT40 TDP1 CPT 21µM
COc1cc(C)cc(CN2CC=C(c3ccccc3)CC2)c1O	DT40 TDP1 no CPT inconclusive, DT40 TDP1 CPT 16µM
O=C(C(=O)N1CCOCC1)c1cn(CCCOc2ccccc2)c2ccccc12	DT40 TDP1 no CPT inconclusive
C/C=C(\C)C(=O)N[C@@H](c1ccccc1)[C@@H](O)C(=O)O[C@H]1C[C@@]2(O)[C@@H](OC(=O)c3ccccc3)C3[C@](C)(C(=O)[C@H](OC(C)=O)C(=C1C)C2(C)C)[C@H](O)C[C@H]1OC[C@@]31OC(C)=O (some centres undefined)	DT40 TDP1 no CPT 0.16µM, HT1080 IDH1KD tx 0.0052µM, ELG1 DNA repair inconclusive, DT40 TDP1 CPT 0.13µM, HT1080-NT tox 0.046µM
CCOC(=O)c1c(C)n(Cc2ccccc2)c2ccc(OCC(O)CN3C(=O)CNC3=O)cc12 (centres undefined)	DT40 TDP1 no CPT 15µM, ELG1 DNA repair inconclusive, DT40 TDP1 CPT inconclusive
CCC(=O)O[C@H]1CC[C@H]2[C@@H]3CCC4=CC(=O)CC[C@]4(C)[C@H]3CC[C@]12C	DT40 TDP1 no CPT inconclusive, IL-1B inflam inh -72, DT40 TDP1 CPT inconclusive (no result: HT1080 IDH1KD tx, ELG1 DNA repair, HT1080-NT tox)
COc1cc(/C=C2\C(=O)NC(=O)N(CCc3ccc(F)cc3)C2=O)ccc1O	ELG1 DNA repair inconclusive
C[C@H](O)[C@H]1CC[C@H]2[C@@H]3CCC4=CC(=O)CC[C@]4(C)[C@H]3CC[C@]12C	ELG1 DNA repair inconclusive
O=C(N[C@H]1N=C(c2ccccc2F)c2cccc3c2N(CC3)C1=O)c1cc2ccccc2[nH]1	none (no result: HT1080 IDH1KD tx, IL-1B inflam inh, ELG1 DNA repair, HT1080-NT tox)
O=C1NC(=O)N(Cc2ccco2)C(=O)/C1=C/c1cccn1CCOc1ccccc1Cl	IL-1B inflam inh inconclusive, ELG1 DNA repair inconclusive
